Results on two compounds are retold here after ChEMBL document CHEMBL2218924, “A broad activity screen in support of a chemogenomic map for kinase signalling research and drug discovery” (Biochem J, 2013).

SMILES strings stand for the structures.

The target of assay [1] is T1, Ephrin type-A receptor 3 (Homo sapiens) (UniProt P29320).
T1 sequence (whole entry): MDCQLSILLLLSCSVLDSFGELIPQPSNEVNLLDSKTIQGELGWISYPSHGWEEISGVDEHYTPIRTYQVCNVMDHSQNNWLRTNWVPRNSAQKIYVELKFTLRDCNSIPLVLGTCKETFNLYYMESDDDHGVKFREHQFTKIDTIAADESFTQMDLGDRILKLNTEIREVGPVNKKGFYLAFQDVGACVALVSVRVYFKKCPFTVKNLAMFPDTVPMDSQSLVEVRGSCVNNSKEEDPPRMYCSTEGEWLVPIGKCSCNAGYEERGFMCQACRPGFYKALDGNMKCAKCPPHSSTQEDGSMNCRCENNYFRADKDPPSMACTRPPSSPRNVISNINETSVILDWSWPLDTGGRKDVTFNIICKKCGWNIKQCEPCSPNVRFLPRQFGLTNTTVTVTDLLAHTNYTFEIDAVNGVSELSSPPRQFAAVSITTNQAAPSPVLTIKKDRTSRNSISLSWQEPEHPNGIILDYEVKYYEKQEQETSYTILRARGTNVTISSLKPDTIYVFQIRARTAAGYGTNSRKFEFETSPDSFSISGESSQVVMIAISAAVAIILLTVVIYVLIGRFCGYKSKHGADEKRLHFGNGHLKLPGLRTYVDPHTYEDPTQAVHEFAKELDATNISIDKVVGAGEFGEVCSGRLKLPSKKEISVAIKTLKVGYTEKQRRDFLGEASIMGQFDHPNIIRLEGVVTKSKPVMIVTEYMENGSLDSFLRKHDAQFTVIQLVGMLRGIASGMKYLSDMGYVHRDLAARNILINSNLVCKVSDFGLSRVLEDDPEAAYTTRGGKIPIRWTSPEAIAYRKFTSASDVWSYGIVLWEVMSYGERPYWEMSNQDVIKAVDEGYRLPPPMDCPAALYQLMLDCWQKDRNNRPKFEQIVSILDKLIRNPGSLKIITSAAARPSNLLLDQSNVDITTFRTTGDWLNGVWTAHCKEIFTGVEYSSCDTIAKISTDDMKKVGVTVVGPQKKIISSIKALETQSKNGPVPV
The note with it: at 10 µM.

In assay [2] the target is Ephrin type-A receptor 4 (Homo sapiens) (UniProt P54764). The note with it: at 1 µM.
Chain of Ephrin type-A receptor 4 (Homo sapiens) (P54764 whole entry): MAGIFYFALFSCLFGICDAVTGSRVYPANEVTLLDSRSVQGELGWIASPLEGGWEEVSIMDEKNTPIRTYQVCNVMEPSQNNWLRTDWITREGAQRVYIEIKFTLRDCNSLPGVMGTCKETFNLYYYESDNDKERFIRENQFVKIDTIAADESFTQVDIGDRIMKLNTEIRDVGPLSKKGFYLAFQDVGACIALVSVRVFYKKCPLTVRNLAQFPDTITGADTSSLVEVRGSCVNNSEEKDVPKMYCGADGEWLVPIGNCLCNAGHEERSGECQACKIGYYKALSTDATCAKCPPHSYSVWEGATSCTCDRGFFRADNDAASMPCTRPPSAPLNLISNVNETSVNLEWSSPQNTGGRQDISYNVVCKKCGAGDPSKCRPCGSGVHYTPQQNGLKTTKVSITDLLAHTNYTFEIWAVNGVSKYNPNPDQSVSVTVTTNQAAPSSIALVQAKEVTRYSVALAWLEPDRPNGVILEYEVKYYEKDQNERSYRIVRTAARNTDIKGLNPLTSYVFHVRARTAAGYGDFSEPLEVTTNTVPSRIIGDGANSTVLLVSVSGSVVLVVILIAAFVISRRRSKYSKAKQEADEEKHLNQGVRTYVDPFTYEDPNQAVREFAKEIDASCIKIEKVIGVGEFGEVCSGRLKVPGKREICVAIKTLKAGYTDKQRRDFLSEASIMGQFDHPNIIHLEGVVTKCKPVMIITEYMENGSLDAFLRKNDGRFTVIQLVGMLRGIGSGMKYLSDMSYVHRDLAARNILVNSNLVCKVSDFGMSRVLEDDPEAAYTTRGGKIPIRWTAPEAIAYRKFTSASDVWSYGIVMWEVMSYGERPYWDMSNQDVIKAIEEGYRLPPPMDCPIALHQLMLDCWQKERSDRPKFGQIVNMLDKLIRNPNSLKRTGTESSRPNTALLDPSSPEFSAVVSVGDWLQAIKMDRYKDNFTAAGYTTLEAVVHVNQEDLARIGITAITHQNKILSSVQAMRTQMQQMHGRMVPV
The target is the same in assay [3]. The settings on record: at 10 µM.
The target in assay [4] is Ephrin type-A receptor 5 (Homo sapiens) (UniProt P54756). The note with it: at 1 µM.
Chain of Ephrin type-A receptor 5 (Homo sapiens) (P54756 whole entry): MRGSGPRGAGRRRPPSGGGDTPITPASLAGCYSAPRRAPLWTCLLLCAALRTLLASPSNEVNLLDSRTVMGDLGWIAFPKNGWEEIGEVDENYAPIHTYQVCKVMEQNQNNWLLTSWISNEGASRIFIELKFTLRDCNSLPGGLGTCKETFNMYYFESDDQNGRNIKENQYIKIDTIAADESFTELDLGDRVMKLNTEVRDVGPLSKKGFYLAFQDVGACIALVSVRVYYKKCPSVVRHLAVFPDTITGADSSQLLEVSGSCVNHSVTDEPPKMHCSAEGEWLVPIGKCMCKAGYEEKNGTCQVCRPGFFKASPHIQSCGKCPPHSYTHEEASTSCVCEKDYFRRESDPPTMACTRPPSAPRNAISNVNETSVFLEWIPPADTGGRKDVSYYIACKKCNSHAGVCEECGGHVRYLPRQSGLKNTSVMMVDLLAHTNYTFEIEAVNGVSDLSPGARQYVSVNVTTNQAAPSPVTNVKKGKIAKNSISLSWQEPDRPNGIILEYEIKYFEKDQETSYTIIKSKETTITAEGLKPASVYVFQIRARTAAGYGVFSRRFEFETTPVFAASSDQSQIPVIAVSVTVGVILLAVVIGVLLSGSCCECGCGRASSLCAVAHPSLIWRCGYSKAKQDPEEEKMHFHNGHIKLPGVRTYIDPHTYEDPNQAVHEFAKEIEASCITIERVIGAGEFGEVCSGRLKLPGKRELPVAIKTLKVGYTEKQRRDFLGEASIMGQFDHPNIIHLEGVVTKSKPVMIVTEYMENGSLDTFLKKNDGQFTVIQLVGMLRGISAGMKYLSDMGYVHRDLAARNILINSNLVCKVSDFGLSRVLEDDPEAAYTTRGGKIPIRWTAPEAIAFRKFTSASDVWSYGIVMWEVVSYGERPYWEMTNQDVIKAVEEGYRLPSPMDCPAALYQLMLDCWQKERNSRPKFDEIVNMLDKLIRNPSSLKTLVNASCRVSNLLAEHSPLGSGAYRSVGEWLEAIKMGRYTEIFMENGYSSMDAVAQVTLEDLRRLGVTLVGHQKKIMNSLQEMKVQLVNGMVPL
Assay [5] has the same target. The settings on record: at 10 µM.
The target in assay [6] is Ephrin type-A receptor 7 (Homo sapiens) (UniProt Q15375). The note with it: at 1 µM.
Chain of Ephrin type-A receptor 7 (Homo sapiens) (Q15375 28-998 limits assumed): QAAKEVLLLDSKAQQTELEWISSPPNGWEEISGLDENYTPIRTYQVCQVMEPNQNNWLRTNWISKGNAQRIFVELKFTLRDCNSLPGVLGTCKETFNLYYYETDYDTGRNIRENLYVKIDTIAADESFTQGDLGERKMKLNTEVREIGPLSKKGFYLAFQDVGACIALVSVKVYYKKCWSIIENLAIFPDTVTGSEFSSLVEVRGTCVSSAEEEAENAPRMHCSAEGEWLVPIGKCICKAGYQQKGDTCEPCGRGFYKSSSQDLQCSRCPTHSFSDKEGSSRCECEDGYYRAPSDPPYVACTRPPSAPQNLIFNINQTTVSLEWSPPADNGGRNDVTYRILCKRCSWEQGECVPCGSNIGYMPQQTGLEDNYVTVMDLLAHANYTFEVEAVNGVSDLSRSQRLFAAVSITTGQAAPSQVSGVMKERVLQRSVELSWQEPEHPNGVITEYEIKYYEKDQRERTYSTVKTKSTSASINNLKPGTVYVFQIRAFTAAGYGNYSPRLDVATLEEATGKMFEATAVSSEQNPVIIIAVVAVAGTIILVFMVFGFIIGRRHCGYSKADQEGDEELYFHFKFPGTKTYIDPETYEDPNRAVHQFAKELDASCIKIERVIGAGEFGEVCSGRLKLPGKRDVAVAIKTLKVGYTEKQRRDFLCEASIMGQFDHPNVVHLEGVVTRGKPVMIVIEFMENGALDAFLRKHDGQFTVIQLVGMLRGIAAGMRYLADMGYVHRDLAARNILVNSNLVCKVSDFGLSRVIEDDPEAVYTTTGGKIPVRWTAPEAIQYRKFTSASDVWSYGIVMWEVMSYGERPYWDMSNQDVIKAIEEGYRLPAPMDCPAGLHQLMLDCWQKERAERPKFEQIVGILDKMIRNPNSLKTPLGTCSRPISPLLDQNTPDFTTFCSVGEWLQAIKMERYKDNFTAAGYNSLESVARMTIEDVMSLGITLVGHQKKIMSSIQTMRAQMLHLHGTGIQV
Assay [7] shares this target. The note with it: at 10 µM.
The target of assay [8] is T2, Ephrin type-A receptor 8 (Homo sapiens) (UniProt P29322).
T2 sequence (whole entry): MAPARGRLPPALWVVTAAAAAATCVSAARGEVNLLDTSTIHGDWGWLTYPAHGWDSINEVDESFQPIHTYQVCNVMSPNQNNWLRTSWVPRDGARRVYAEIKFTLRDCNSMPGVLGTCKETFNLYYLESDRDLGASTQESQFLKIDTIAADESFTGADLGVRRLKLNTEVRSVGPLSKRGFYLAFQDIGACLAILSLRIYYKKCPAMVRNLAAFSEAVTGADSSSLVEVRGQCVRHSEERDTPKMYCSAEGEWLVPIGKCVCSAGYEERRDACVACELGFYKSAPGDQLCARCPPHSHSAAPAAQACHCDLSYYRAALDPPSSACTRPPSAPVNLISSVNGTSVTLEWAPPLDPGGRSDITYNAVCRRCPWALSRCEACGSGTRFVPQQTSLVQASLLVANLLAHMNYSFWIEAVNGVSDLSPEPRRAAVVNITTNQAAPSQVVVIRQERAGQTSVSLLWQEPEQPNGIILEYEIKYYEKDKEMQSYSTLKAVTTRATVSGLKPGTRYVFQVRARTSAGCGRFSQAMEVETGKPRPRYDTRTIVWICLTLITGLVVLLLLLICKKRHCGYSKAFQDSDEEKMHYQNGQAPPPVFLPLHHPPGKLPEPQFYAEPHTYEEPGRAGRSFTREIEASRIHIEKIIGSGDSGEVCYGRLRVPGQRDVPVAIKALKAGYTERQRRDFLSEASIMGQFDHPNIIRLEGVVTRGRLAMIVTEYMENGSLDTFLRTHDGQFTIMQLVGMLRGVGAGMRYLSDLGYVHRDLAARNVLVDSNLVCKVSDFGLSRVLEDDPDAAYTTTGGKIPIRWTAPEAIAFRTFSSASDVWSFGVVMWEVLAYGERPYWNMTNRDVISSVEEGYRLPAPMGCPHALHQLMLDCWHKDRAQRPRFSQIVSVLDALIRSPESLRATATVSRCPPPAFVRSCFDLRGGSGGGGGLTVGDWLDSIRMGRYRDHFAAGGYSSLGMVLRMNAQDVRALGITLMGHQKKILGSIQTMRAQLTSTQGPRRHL
The note with it: at 1 µM.

Assay [9] deals with T2, Ephrin type-A receptor 8 (Homo sapiens). The note with it: at 10 µM.
The target in assay [10] is T3, Ephrin type-B receptor 1 (Homo sapiens) (UniProt P54762).
T3 sequence (whole entry): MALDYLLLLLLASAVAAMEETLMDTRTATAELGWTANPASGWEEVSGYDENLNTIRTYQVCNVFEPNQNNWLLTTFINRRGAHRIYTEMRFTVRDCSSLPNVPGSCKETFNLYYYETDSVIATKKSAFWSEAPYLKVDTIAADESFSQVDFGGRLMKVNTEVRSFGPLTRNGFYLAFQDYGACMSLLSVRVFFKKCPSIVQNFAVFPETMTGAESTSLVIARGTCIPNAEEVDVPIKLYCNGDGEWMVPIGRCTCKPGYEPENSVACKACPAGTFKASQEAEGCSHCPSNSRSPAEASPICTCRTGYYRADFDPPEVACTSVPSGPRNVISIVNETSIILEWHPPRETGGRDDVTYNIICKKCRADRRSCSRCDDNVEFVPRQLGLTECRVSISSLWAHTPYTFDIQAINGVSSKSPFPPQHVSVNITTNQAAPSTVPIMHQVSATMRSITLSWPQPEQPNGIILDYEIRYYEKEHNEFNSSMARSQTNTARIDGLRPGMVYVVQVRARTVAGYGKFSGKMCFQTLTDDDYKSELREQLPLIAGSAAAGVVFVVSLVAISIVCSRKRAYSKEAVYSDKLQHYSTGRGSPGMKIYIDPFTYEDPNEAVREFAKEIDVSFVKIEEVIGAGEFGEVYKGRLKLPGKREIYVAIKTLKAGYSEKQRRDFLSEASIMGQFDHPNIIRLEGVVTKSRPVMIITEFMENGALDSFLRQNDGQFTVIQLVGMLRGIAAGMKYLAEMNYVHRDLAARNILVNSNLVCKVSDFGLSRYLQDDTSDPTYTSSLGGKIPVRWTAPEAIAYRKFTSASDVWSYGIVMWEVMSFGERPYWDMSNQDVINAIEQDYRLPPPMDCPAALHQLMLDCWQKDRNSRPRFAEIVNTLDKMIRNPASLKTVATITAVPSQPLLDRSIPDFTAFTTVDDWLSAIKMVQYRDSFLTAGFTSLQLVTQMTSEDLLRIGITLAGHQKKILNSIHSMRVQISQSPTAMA
The note with it: at 1 µM.

The target in assay [11] is T3, Ephrin type-B receptor 1 (Homo sapiens). The settings on record: at 10 µM.
Assay [12] deals with T4, Ephrin type-B receptor 4 (Homo sapiens) (UniProt P54760).
T4 sequence (whole entry): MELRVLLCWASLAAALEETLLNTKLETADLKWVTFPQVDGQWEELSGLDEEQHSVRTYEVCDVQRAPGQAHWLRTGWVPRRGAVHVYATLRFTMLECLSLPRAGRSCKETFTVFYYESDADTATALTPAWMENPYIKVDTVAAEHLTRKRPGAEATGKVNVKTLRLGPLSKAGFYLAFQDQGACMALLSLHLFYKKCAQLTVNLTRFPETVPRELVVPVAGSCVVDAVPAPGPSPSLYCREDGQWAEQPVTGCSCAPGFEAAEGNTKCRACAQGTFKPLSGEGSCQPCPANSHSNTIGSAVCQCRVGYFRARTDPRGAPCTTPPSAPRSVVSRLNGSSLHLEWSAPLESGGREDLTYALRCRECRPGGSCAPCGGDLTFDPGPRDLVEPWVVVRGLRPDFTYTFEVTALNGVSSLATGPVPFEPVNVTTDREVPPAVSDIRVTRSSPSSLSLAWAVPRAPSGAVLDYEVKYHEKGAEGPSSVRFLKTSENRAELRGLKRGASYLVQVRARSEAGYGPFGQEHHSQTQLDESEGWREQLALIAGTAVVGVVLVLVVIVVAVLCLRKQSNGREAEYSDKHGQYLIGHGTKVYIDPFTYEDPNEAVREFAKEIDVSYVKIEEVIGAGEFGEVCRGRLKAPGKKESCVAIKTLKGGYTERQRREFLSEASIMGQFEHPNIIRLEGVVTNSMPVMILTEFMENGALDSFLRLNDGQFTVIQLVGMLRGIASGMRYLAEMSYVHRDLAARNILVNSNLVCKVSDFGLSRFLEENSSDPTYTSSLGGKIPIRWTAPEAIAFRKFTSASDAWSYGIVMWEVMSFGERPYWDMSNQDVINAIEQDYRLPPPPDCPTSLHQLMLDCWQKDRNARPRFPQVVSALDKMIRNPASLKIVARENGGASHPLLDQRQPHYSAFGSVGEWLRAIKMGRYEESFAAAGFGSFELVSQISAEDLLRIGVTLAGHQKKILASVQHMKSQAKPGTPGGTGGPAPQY
The note with it: at 1 µM.

Assay [13] deals with T4, Ephrin type-B receptor 4 (Homo sapiens). The note with it: at 10 µM.
In assay [14] the target is Receptor tyrosine-protein kinase erbB-4 (Homo sapiens) (UniProt Q15303). The note with it: at 1 µM.
Chain of Receptor tyrosine-protein kinase erbB-4 (Homo sapiens) (Q15303 whole entry): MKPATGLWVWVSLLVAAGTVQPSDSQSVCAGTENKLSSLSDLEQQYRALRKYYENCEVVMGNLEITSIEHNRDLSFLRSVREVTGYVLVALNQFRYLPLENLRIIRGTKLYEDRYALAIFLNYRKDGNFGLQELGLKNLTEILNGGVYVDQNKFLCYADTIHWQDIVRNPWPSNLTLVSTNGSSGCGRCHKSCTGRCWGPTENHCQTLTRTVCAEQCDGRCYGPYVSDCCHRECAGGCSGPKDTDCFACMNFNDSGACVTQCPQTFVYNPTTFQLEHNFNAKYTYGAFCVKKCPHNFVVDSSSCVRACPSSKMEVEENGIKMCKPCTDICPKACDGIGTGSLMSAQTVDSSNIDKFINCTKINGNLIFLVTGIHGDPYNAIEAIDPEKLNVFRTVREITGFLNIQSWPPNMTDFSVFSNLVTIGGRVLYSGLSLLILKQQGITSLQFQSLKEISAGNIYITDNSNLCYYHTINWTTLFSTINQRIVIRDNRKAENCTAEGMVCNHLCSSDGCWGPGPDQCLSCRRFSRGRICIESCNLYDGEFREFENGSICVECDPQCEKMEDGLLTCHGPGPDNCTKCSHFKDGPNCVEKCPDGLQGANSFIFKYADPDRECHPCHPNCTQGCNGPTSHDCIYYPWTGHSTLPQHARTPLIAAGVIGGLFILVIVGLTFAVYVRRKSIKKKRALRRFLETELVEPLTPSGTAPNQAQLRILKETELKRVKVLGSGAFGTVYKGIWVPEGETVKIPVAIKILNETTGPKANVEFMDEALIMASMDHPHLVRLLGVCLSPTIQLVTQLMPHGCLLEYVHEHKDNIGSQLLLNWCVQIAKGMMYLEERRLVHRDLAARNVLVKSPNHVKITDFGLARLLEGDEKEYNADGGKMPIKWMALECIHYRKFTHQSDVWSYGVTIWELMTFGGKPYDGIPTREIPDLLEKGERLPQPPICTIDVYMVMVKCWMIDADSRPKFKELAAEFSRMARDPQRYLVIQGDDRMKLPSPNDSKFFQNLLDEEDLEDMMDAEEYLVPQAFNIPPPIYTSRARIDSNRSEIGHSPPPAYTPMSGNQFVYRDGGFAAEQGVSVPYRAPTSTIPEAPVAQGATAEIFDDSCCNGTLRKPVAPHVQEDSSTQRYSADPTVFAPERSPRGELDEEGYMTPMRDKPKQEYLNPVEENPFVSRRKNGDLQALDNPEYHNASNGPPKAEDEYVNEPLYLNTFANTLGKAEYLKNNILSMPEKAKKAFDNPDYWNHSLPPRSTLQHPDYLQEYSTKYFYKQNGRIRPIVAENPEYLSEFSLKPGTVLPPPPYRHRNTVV
Assay [15] shares this target. The note with it: at 10 µM.
Assay [16] deals with Focal adhesion kinase 1 (Homo sapiens) (UniProt Q05397). The settings on record: at 1 µM.
Assay [17] concerns the target T5, Ephrin type-B receptor 2 (Homo sapiens) (UniProt P29323).
T5 sequence (whole entry): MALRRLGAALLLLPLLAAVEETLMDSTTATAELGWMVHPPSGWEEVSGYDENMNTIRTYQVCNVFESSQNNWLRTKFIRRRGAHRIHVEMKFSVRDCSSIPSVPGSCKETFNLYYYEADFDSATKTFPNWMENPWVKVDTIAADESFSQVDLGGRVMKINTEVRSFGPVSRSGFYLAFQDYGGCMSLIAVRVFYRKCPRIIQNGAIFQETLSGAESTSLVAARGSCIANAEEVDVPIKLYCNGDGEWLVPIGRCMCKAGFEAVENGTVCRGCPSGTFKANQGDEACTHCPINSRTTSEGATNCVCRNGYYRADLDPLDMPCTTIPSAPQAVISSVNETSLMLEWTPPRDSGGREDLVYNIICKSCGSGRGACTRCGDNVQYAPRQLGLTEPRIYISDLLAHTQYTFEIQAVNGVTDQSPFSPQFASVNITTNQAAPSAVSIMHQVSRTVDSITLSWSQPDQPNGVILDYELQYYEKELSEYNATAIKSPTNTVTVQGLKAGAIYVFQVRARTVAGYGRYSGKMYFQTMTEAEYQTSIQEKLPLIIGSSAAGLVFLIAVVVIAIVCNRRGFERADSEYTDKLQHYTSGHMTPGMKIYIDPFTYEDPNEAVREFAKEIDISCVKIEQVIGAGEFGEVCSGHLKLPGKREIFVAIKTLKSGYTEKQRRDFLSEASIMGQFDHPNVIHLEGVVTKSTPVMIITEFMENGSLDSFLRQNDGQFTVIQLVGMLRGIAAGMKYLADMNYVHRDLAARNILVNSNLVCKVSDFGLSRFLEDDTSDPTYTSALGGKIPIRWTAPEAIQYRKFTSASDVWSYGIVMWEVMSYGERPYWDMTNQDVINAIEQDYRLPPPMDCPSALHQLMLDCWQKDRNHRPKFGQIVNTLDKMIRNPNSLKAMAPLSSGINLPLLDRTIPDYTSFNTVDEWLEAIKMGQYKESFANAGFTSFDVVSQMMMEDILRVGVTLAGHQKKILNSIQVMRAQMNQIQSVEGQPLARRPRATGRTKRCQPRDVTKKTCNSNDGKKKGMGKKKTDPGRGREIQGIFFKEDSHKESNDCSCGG
The note with it: at 10 µM.

`Nc1nc(Nc2ccc(S(N)(=O)=O)cc2)nn1C(=S)Nc1c(F)cccc1F`: the residual activity (usually the signal under treatment as a percentage of the control signal) in assay [1] amounted to 23%; in assay [2], 97%; in assay [3], 86%; in assay [4], 59%; in [5] it was 11%; in [6], 3%. Besides, the residual activity in assay [7] was -2%; in assay [8], 76%; in [9], 24%; in assay [10], 1%; in [11], -1%; in assay [12], 30%. Also, the residual activity in [13] was 4%; in assay [14] it was 105%; in [15] it was 96%; in assay [16], 20%.

Regarding `N#CCCc1ccc2c(c1)-c1[nH]c3ccc([N+](=O)[O-])cc3c1CC(=O)N2`, the residual activity worked out at 43% in [1]; 79% in [6]; 56% in [7]; 77% in assay [8]; 69% in assay [9]; 74% in [11]. Moreover, the residual activity amounted to 67% in assay [17], 77% in assay [13], 76% in assay [15] and 50% in assay [16].
